# Results published in the supplement of paper PMC10849652.
# Targets with a hit are over-represented here; the source holds about 7,900 in all. About 0.6% of all pairs of compound and target were hits. Unmarked numbers belong to inactive results.
# Compound: C[C@@H](Oc1cc(-c2cnn(C3CCNCC3)c2)cnc1N)c1c(Cl)ccc(F)c1Cl [crizotinib]
# Experiment: log2 fold change, soluble protein after heating vs DMSO (PISA); higher = thermal stabilisation; K562 cells, 10 uM, 30 min; active = over 0.2 and 3.5 SD of the protein, either way, in both replicates (recomputed)
# How it was run: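 For each measurement, 10 μM compound was applied for 30 min to K562 cells at 2×10^6 cells/mL. Aliquots were heated for 3 min across 48°C-58°C, pooled, and extracted in PBS with 0.5% NP-40 at 4°C; the supernatant after 21,000xg for 90 min was soluble protein. This was quantified by TMTpro 16plex LC-MS/MS with channel sums equalised, and thermal stability was reported relative to control samples from duplicates, on a log2 fold-change scale.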
# UniProt Q9P287, sequence (Q9P287 whole entry, looked up): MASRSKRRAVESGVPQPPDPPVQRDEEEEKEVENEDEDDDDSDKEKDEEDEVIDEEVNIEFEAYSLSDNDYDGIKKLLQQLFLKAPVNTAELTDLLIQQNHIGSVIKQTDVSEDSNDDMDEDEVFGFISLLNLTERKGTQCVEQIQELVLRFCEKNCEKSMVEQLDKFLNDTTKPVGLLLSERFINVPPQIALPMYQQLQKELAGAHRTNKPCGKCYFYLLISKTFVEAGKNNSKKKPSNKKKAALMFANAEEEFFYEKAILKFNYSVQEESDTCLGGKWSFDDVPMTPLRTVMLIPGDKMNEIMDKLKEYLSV
# UniProt Q8N6H7, sequence (Q8N6H7 whole entry, looked up): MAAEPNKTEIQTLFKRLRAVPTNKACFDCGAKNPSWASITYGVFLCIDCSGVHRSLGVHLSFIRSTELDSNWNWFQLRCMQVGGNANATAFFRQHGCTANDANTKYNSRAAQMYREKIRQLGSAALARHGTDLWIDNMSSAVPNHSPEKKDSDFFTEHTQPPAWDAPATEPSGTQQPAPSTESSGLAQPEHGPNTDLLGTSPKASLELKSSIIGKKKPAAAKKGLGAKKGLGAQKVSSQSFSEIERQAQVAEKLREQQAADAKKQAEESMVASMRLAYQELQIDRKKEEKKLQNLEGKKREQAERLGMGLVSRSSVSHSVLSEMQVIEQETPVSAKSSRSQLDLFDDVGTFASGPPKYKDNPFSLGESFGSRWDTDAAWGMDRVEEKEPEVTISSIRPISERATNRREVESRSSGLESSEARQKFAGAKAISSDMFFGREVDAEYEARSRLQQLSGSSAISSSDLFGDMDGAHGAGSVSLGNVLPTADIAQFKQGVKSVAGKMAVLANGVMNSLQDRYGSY
# UniProt O95433, sequence (O95433 whole entry, looked up): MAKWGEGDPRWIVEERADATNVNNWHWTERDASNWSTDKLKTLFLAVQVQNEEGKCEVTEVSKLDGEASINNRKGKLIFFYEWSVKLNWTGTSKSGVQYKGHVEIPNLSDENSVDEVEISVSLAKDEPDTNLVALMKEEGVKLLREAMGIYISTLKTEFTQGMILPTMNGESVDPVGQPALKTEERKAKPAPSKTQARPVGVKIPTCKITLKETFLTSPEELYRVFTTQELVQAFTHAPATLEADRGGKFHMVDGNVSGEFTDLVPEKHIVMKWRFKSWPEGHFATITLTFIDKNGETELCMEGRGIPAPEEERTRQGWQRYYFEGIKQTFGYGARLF
# UniProt Q86UU0, sequence (Q86UU0 whole entry, looked up): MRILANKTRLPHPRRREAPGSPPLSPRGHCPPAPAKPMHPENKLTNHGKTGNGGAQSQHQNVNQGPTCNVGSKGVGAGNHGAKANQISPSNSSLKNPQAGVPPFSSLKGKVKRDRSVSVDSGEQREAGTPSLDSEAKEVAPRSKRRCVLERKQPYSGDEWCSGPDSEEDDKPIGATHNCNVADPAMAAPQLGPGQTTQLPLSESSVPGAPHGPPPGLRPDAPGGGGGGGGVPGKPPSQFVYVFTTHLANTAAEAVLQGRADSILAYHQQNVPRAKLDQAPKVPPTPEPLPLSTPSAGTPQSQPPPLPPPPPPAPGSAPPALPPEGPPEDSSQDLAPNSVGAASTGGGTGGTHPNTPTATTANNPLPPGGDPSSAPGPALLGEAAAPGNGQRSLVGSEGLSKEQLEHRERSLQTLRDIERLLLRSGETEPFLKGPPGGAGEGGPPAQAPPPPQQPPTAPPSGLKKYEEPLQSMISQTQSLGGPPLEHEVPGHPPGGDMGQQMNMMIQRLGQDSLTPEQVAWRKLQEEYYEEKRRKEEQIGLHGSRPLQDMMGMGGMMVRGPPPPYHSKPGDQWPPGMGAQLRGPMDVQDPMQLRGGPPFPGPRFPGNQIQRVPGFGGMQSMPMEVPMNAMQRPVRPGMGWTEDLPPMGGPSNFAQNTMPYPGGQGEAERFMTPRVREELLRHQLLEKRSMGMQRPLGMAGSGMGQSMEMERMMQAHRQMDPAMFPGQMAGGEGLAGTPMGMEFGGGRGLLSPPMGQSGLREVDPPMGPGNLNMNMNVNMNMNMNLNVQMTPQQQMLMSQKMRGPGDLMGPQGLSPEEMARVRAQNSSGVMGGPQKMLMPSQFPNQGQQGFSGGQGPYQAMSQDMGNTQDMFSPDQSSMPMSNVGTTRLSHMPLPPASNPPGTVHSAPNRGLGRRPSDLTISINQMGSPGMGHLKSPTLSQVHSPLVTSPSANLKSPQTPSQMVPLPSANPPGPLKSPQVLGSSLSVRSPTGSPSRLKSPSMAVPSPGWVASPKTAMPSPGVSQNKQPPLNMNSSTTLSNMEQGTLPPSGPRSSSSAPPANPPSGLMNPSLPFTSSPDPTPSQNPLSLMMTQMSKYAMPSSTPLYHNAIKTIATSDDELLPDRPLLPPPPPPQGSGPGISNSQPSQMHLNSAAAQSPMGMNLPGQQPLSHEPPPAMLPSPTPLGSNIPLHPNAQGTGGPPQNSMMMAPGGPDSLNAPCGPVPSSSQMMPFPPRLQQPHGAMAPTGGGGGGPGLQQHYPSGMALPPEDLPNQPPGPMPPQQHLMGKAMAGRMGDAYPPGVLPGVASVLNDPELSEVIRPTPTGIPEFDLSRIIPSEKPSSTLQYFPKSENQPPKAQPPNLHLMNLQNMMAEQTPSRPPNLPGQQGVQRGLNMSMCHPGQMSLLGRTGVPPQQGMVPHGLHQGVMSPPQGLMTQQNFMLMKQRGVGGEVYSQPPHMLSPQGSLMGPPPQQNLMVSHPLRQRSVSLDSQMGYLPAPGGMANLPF
# UniProt Q66PJ3, sequence (Q66PJ3 whole entry, looked up): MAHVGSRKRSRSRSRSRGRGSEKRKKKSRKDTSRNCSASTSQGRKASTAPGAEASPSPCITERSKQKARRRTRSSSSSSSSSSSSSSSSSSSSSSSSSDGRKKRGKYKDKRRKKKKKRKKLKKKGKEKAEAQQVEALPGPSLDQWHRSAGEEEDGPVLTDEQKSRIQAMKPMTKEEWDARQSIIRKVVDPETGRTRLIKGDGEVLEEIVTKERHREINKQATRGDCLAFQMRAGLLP
# UniProt Q93084, sequence (Q93084 whole entry, looked up): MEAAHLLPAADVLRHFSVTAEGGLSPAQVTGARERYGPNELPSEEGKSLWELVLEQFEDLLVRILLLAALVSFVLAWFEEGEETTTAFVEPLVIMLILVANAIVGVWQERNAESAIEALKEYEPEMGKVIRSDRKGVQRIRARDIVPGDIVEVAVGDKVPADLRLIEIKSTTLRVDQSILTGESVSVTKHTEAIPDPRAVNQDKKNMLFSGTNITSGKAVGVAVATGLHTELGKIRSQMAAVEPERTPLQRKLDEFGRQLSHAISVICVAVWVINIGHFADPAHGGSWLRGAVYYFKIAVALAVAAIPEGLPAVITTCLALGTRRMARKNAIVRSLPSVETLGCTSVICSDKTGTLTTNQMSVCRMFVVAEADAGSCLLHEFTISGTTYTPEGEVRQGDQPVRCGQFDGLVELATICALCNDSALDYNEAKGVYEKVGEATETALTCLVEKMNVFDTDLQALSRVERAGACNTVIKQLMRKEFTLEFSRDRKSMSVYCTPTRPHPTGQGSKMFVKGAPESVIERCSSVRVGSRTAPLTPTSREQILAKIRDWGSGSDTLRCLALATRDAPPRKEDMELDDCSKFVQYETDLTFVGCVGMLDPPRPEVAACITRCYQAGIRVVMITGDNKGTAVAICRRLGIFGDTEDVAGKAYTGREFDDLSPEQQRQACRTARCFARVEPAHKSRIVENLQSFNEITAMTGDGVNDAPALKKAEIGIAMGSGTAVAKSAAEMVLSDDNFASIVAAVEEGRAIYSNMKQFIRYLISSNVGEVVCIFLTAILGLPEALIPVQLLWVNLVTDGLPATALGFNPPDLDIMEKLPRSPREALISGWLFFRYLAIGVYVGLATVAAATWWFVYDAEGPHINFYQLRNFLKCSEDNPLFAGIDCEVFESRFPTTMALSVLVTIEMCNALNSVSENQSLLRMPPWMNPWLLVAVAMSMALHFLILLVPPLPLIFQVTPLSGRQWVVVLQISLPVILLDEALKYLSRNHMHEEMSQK
# UniProt Q9NUQ2, sequence (Q9NUQ2 whole entry, looked up): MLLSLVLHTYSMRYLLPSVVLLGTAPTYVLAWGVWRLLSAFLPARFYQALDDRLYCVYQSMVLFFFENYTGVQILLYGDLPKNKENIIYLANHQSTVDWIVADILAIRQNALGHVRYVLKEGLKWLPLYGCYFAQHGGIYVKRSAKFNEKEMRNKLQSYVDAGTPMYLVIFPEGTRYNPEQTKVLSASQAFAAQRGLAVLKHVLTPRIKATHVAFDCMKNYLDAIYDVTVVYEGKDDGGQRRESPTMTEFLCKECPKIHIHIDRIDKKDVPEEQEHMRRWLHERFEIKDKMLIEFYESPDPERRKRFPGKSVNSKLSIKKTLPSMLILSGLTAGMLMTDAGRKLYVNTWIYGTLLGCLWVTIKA
# UniProt O43823, sequence (O43823 whole entry, looked up): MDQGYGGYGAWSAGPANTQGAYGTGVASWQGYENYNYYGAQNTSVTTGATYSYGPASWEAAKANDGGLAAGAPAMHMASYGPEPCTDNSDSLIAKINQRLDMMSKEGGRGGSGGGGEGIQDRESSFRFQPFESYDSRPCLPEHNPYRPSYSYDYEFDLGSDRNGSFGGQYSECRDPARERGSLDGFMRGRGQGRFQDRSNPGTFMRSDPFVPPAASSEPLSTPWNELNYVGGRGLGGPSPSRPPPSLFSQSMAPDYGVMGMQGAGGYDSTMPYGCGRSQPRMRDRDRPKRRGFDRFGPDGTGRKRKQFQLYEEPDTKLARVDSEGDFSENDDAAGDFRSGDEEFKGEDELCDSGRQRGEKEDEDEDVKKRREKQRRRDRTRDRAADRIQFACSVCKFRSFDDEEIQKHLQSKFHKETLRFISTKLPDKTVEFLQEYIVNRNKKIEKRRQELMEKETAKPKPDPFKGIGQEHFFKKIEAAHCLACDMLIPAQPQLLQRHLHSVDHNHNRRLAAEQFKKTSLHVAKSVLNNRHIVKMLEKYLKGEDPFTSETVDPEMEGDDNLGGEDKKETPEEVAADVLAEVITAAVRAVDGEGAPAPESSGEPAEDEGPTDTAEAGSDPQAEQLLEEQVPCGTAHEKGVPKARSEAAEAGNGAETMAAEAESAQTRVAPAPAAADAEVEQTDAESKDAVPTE
row,Target,log2 fold change
1,AAMP (UniProt Q13685),0.115
2,AKAP8 (UniProt O43823),-0.104
3,ABITRAM (UniProt Q9NX38),0.012
4,ARL6IP4 (UniProt Q66PJ3),0.026
5,ATP6V1H (UniProt Q9UI12),-0.199
6,B4GALT1 (UniProt P15291),-0.479 (active)
7,ASNS (UniProt P08243),-0.015
8,BCCIP (UniProt Q9P287),-0.02
9,BUB1B isoform 3 (UniProt O60566),-0.108
10,ATP9B (UniProt O43861),-0.033
11,ATP2A3 isoform 2 (UniProt Q93084),0.084
12,ACAD9 (UniProt Q9H845),0.035
13,BRD8 (UniProt Q9H0E9),-0.021
14,AGPAT5 (UniProt Q9NUQ2),-0.117
15,AIP (UniProt O00170),0.039
16,ACADVL isoform 3 (UniProt P49748),0.021
17,BID isoform 2 (UniProt P55957),0.087
18,BCL9L (UniProt Q86UU0),0.085

row,Target,log2 fold change
1,ARFGAP2 (UniProt Q8N6H7),0.042
2,AHSA1 (UniProt O95433),0.034
3,ANKRD29 (UniProt Q8N6D5),0.019
4,BRAP (UniProt Q7Z569),-0.205
5,BCCIP isoform 2 (UniProt Q9P287),-0.012
6,ACP2 (UniProt P11117),-0.051
7,B4GALNT1 (UniProt Q00973),0.014
8,ACIN1 (UniProt Q9UKV3),-0.014
9,BCLAF1 (UniProt Q9NYF8),-0.06
10,ABCA3 (UniProt Q99758),-0.361 (active)
11,ATP5IF1 (UniProt Q9UII2),0.058
12,AGO1 (UniProt Q9UL18),-0.064
13,ADH5 (UniProt P11766),0.033
14,ARGLU1 (UniProt Q9NWB6),-0.008
15,ABCB6 (UniProt Q9NP58),-0.457 (active)
16,ARFIP1 (UniProt P53367),-0.309
17,ATG4B isoform 2 (UniProt Q9Y4P1),-0.361
